Tau fluor counter: counter-screen for tau fibril formation inhibitors. actives 0.93% (n = 280,000). Potency, µM (series often up to 57.7 µM), without a hit: top-dose activity change, negative = decrease. tau K18 P301L Alexa594 fluorescence, heparin fibrillization; note: nearly all actives have a fitted effect of over 55% in size
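Human K18 P301L tau (15 uM unlabeled plus 0.24 uM Alexa 594-labeled, final) in 100 mM sodium acetate pH 7 was mixed with compound and 20 uM heparin and incubated 6 hr at 37 C.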
Tau fibril FP: inhibitors of human tau fibril formation | P10636 | K18 P301L tau heparin fibrillization, Alexa594 FP, 6 h | Potency, µM (highest dose often 57.7 µM), inactives show at the highest dose activity, negative = inhibition, hits mostly inhibitors | actives 0.39% (n = 280,000); note: nearly all actives have a fitted effect of over 55% in size
Target sequence (P10636 561-689 P618L limits assumed): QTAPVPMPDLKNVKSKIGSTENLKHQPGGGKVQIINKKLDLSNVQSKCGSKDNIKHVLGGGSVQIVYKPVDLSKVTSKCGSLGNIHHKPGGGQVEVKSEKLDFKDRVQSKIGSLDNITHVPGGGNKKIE
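Read-out: fluorescence polarization of Alexa 594-labeled tau (0.24 uM), 555 nm excitation, 632 nm emission. Mixtures held 15 uM unlabeled K18 P301L, compound and 20 uM heparin, pH 7 acetate buffer, incubated 6 hr at 37 C.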
PLK1 PBD block: inhibitors of human PLK1 polo-box domain binding; P53350; Plk1 PBD binding of FITC phosphopeptide, fluorescence polarization; Potency, µM, for the others: max response, negative = inhibition, most hits filed as inhibitors; actives 2.8% (n = 360,000); AID 720504; note: series mostly up to about 57 µM; nearly all actives have a fitted effect of over 65% in size
Tau fibril ThT: tau fibrillization inhibition (ThT binding); recombinant tau K18 P301L, heparin-induced fibrillization, ThT fluorescence; P10636; AID 1460; actives 2.1% (n = 270,000); Potency, µM (top dose mostly 57.4 µM), inactives show at the top dose activity, negative = inhibition, usual class: inhibitors; note: nearly all actives have a fitted effect of over 55% in size
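Fibril formation assay: tau K18 P301L at 15 uM with trace Alexa 594 label, heparin inducer 20 uM, pH 7 sodium acetate buffer, 37 C for 6 hr; endpoint ThT signal.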
VDR inh: vitamin D3 receptor (human) inhibition; P11473; VDR-SRC2-3 peptide fluorescence polarization, 2 h; Potency, µM, for the others: max response, negative = inhibition, actives largely listed as inhibitors; actives 0.93% (n = 400,000); AID 504847
Target sequence (P11473 whole entry, looked up): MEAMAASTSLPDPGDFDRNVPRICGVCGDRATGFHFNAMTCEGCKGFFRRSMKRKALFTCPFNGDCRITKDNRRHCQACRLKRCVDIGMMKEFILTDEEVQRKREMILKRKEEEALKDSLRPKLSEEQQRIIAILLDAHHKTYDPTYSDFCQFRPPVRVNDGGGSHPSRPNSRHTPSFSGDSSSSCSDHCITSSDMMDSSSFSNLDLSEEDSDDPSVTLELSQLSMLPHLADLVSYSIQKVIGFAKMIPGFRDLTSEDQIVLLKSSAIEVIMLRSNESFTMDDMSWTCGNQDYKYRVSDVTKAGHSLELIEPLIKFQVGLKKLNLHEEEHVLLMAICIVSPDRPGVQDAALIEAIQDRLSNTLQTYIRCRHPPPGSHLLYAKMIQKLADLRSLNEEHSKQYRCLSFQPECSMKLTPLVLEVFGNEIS
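The screen uses fluorescence polarization to detect compounds that interfere with recruitment of the SRC2-3 coactivator peptide to VDR; plates are read after 2 h at room temperature.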
Sfp PPTase inh: Sfp phosphopantetheinyl transferase inhibition. Biochemical Sfp PPTase activity, qHTS. Potency, µM, for the others: largest response in the series, negative = inhibition, hits mostly inhibitors. actives 3.5% (n = 310,000). AID 1490;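 note: the enzyme is Sfp with the accession as filed and its product quenches rhodamine fluorescence; 0% = enzyme reaction without inhibitor and -100% = no enzyme wells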
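Step 1, compound plus 15 nM Sfp-PPTase, 15 min, room temperature. Step 2, add rhodamine-CoA (5 uM) and BHQ-2-YbbR (12.5 uM). Step 3, read 525/598 nm fluorescence at 0 and 30 min.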
An asterisk follows results filed as active; u = inconclusive; x = not tested or not shown; ! = repeats disagree; [ ] = dose if it differs, or a comment. The list is not random: actives were taken first. Their share in the collection is about 6%. Calls come from the whole dose curve; as a rule, active = well fitted curve in the direction sought with a large enough effect; inconclusive = small, poorly fitted or top-dose-only effect, or another doubt; inactive = no such curve, though single readings can be large; an effect the other way counts as inactive or inconclusive. Unless noted, % is set by controls: 0 for no effect and ±100 for the full control effect; potency is the fitted concentration of half-maximal effect.

SMILES	Tau fluor counter	Tau fibril FP	PLK1 PBD block	Tau fibril ThT	VDR inh	Sfp PPTase inh
COc1cccc(C(=O)c2cn(CC(=O)NCCc3ccccc3)c3nc(C)ccc3c2=O)c1	-2%	1%	x	7%	3%	x
COc1ccc(N2CCN(c3ccc(C(N)=O)cc3[N+](=O)[O-])CC2)cc1	u	1%	6%	4.5µM*	12%	-17%
CCCCCCCC/C=C\CCCCCCCC(=O)NCCO	u	7%	-15%	u	1%	13%
CC(C)=CCc1c(O)cc2oc(C)cc(=O)c2c1O	-12%	-1%	x	-2%	1%	9%
COc1ccc(-c2nc3ccccc3n3c(-c4cccc(C)c4)c4c(=O)n(C)c(=O)n(C)c4c23)cc1	-5%	3%	x	-7%	-20%	x
O=C(OCc1nnc(-c2ccc([N+](=O)[O-])cc2)o1)c1ccc(F)c(S(=O)(=O)N2CCOCC2)c1	x	x	5%	x	15%	x
O=C(O)c1ccc2c(c1)ncn2C1CCCCCC1	-4%	3%	-28%	-5%	10%	89µM*
Cc1cc(N2CCN(C)CC2)nc2ccc(NC(=O)c3ccc(Br)o3)cc12	u	9%	-7%	u	-11%	-6%
CC(=O)Nc1ccc(S(=O)(=O)N2CCCC2)cc1	x	x	8%	x	9%	28%
O=C(CN1c2ccccc2Sc2ccccc21)NNC(=O)Nc1ccc(Cl)c(Cl)c1	5µM*[quencher]	u	-5%	u	-5%	-9%
S=c1[nH]c2ccc(Cl)cc2[nH]1	-1%	-8%	11µM*	-1%	u	-2%
CCOC(=O)c1sc(SCC(=O)Nc2ccc(N(C)C)cc2)nc1N	u	8%	-2%	14µM*	10%	-4%
CCSc1ncc(Cl)c(C(=O)Nc2ccccc2F)n1	x	x	-10%	x	-4%	26%
Cc1ccc(C(=O)NC(=S)Nc2cccc3nsnc23)cc1	-22%	u	-29%	13µM*	-16%	14µM*
Cc1cc(C)nc(NC(=O)c2cc(-c3ccc(C)s3)nc3ccccc23)c1	-14%	1%	-2%	-10%	-8%	-9%
COc1ccc(CN2C=C3C(=O)C(C)(OC(=O)CCc4ccccc4)C(=O)C=C3C=C2c2ccc(C#N)cc2)cc1 (centres undefined)	-9%[11.6 µM]	2%[11.6 µM]	-22%	u	-18%	8%
O=C1c2ccccc2C(=O)c2c(NCCCN(CCO)CCO)cccc21	u	1%	u	14µM*	8%	-21%
COc1cc(OC)c2c(C)c(CC(=O)NCc3ccccc3OC)c(=O)oc2c1	-15%	-1%	x	-5%	6%	x
COc1ccc(OC)c(CN2C(=O)CSCC2(C)C(=O)Nc2c(C)cccc2C)c1 (centres undefined)	x	x	-6%	x	x	x
C=CCn1c(SCC(=O)Nc2ccc(C)cc2C)nnc1-c1cccnc1	-2%	-5%	-1%	-6%	15%	-8%
CCCn1nc(-c2ccccc2)c2nc3ccccc3nc21	-13%	-6%	17µM*	u	3%	19%
Cc1ccc(/C=N\NC(=O)Cc2cccn2C)o1	-15%	-7%	-10%	u	-26%	40µM*
CC(Sc1nnc(CC(C)c2ccccc2)n1N)C(N)=O (centres undefined)	x	x	2%	x	0%	5%
Oc1ccccc1C1CC(c2cccs2)=NC(c2cccc(Br)c2)N1 (centres undefined)	u	9%	-9%	u	71µM*	-19%
Cc1cc(SCC(=O)c2cccc([N+](=O)[O-])c2)nc(=O)[nH]1	x	x	21µM*	x	u	45µM*
SMILES	Tau fluor counter	Tau fibril FP	PLK1 PBD block	Tau fibril ThT	VDR inh	Sfp PPTase inh
OCc1ccccc1SSc1ccccc1CO	x	x	0.27µM*	x	8.9µM*	x
COc1ccccc1NC(=O)Cc1nnc(SCC(=O)Nc2nccs2)n1C	x	x	-3%	x	-5%	16%
Cc1ccc(/C(=N\S(=O)(=O)c2ccc(Br)cc2)Nc2ccccc2C)cc1	x	x	-9%	x	-16%	7%
Cn1nccc1C(=O)NC1CCN(Cc2ccccc2)CC1	x	x	6%	x	-19%	15%
COc1ccc(N2CCN(CCCNC(=O)c3cc(Nc4ccccc4OC)nc4ccccc34)CC2)cc1	8.9µM*[quencher]	-3%	x	u	6%	x
CSc1nnc(C)c(/C=C/Nc2ccc(Cl)cc2)n1	-30%	8%	u	16µM*	9%	14%
CC(C)N1C(=O)/C(=C\c2nc3ccccc3c(=O)n2-c2ccccc2)c2ccccc21	-16%	-3%	-7%	u	71µM*	-4%
C/C(=N\Nc1nc(C)c(C)s1)c1ccc([N+](=O)[O-])cc1	u	9%	-24%	14µM*	-16%	u
O=C(CSc1ccccc1)Nc1ccc(S(=O)(=O)NCC2CCCO2)cc1 (centres undefined)	-16%	-1%	24µM*	-15%	-1%	-3%
c1ccc(Cc2nnc3sc(-c4cccnc4)nn23)cc1	2%	2%	30µM*	-12%	-13%	u
COc1ccc(/C=C/c2cc(=O)c3cc(Cl)ccc3o2)cc1	-12%	-2%	-6%	u	-5%	50µM*
COc1ccccc1CNC(=O)c1cccn1-c1nnc(N2CCCC2)s1	0%	-5%	x	5%	2%	x
COc1ccc(CCNC(=O)CN(c2ccccc2)S(=O)(=O)N(C)C)cc1OC	4%	11%	x	-2%	-13%	x
O=C(O)C1CN(c2nc(Cl)ccc2[N+](=O)[O-])C1	1%	5%	-16%	-16%	-10%	17%
COc1ccc(CN2CCN(C(=O)CCC(=O)Nc3nnc(C4CCCCC4)s3)CC2)cc1F	x	x	-9%	x	-18%	20%
CC(C)n1cnc2c(=S)nc[nH]c21	-10%	2%	-5%	-10%	-28%	8.9µM*
CCN(CC)CCN(C(=O)c1ccc2ccccc2c1)c1nc2cc3c(cc2s1)OCO3	x	x	1%	x	2%	45µM*
O=C(O)C(Cc1ccccc1)N1C(=O)/C(=C/c2cccnc2)SC1=S (centres undefined)	-8%	-18%	0%	u	u	79µM*
O=C(O)CSc1nnc2c(n1)[nH]c1ccccc12	4%	6%	24µM*	-15%	-18%	50µM*

High-throughput results from PubChem.
